Laboratory results from the supplement of paper PMC6607015.
Counter-ions that a name gives are not always drawn.

Tests used:
Details in all cases: compound concentration in added solution (µM; 5 µl added to 20 µl cells): 10; 18 h
A431 [1] = experiment: LBPA endosome anti-LBPA integrated intensity (sum per cell), Z-score; higher = more LBPA staining
Summary of the method: (§1)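 HeLa MZ or A431 cells (3,500/well in 20 µl) were seeded onto 5 µl of 10 µM compound solution in duplicate 384-well imaging plates, incubated 18 h, then fixed in 4% PFA. Cells were stained with 6C4 anti-LBPA antibody, filipin, propidium iodide and CellTracker green, and four 20× images were taken per well. MetaXpress segmentation gave per-cell integrated LBPA or filipin intensity, either whole-cell or within LBPA endosomes. Values are Z-scores normalised in AcuityXpress.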

HeLa MZ [2] = experiment: as above
Summary of the method: as §1

A431 [3] = experiment: whole-cell filipin (free cholesterol) integrated intensity, Z-score; higher = more cholesterol staining
Summary of the method: as §1

HeLa MZ [4] = experiment: as above
Summary of the method: as §1

A431 [5] = experiment: filipin (cholesterol) integrated intensity within LBPA endosomes, Z-score; higher = more cholesterol in LBPA endosomes
Summary of the method: as §1

HeLa MZ [6] = experiment: as above
Summary of the method: as §1

SMILES | LBPA endosome anti-LBPA integrated intensity (z-score) (A431 [1]) | LBPA endosome anti-LBPA integrated intensity (z-score) (HeLa MZ [2]) | whole-cell filipin (z-score) (A431 [3]) | whole-cell filipin (z-score) (HeLa MZ [4]) | filipin (z-score) (A431 [5]) | filipin (z-score) (HeLa MZ [6])
C=C(C)[C@@H]1[C@H]2OC(=O)[C@@H]1[C@]1(O)C[C@H]3O[C@]34C(=O)O[C@H]2[C@]14C [Picrotoxinin] | -0.582 | -0.88 | -0.718 | -0.469 | -0.448 | -0.32
O=[N+]([O-])O[C@H]1CO[C@H]2[C@@H]1OC[C@H]2O[N+](=O)[O-] [Isosorbide dinitrate] | -0.547 | -1 | -0.426 | -0.655 | -0.496 | -0.471
CCN(C(C)=O)c1cccc(-c2ccnc3c(C#N)cnn23)c1 [Zaleplon] | -0.486 | -0.0487 | -0.573 | -0.909 | -0.493 | -0.507
COc1ccc2c(c1)[C@]13CCCC[C@@H]1[C@H](C2)N(C)CC3 [Dextromethorphan hydrobromide monohydrate] | -0.375 | 0.494 | -0.0383 | 0.286 | -0.149 | 0.237
NCCCNCCSP(=O)(O)O [Amifostine] | -0.621 | -1 | -0.901 | -0.742 | -0.572 | -0.603
Cc1cccc(C)c1NC1=NCCCS1 [Xylazine] | -0.493 | 0.606 | -0.691 | -0.725 | -0.524 | -0.0906
CC(C)(N)Cc1ccccc1 [Phentermine hydrochloride] | -0.333 | 0.854 | 0.392 | 0.563 | -0.29 | -0.0575
C[C@]12CCC(=O)C=C1C=C[C@@H]1[C@@H]2CC[C@@]2(C)[C@H]1CC[C@@]2(O)CCC(=O)O [Canrenoic acid potassium salt] | -0.568 | -1.1 | -1.15 | -1.15 | -0.611 | -0.819
C[N+]1([O-])[C@@H]2C[C@@H](OC(=O)[C@H](CO)c3ccccc3)C[C@H]1[C@@H]1O[C@@H]12 (some centres undefined) [Scopolamin-N-oxide hydrobromide] | -0.692 | -1.8 | -1.01 | -0.711 | -0.67 | -0.618
CC(=O)O[C@H]1CC[C@@]2(C)C(=CC[C@@H]3[C@@H]2CC[C@]2(C)C(=O)CC[C@@H]32)C1 [Dehydroisoandosterone 3-acetate] | -0.242 | -0.00203 | 0.0526 | 0.0333 | -0.136 | -0.214
Oc1ccc2c3c1O[C@H]1[C@@H](O)CC[C@@]4(O)[C@@H](C2)N(CC2CCC2)CC[C@]314 [Nalbuphine hydrochloride] | -0.515 | -0.32 | -0.797 | -0.749 | -0.572 | -0.371
Clc1ccc(C(OCCN2CCCCC2)c2ccccc2)cc1 (centres undefined) [Cloperastine hydrochloride] | 3.12 | 1.44 | 1.35 | -0.495 | 2.83 | 0.777
C[C@]12Cc3c[nH]nc3C[C@@H]1CC[C@@H]1[C@@H]2CC[C@@]2(C)[C@H]1CC[C@]2(C)O [Stanozolol] | 0.154 | 1.15 | 0.353 | -0.167 | 0.0473 | -0.12
C(#CCN1CCCC1)CN1CCCC1 [Tremorine dihydrochloride] | -0.282 | 0.485 | -0.922 | -0.198 | -0.368 | 0.452
CC(NC(C)(C)C)C(=O)c1cccc(Cl)c1 (centres undefined) [Bupropion hydrochloride] | -0.577 | -0.652 | -0.448 | -0.134 | -0.453 | -0.438
CCOC(=O)c1cncn1[C@H](C)c1ccccc1 [Etomidate] | -0.611 | -1.14 | -0.618 | -0.784 | -0.487 | -0.672
CC(=O)OC1CN2CCC1CC2 (centres undefined) [Aceclidine Hydrochloride] | -0.622 | -1.07 | -0.642 | 0.0664 | -0.61 | -0.54
CC(=O)O[C@H]1C[C@@H]2CC[C@@H]3[C@H](CC[C@@]4(C)[C@H]3C[C@H]([N+]3(C)CCCCC3)[C@@H]4OC(C)=O)[C@@]2(C)C[C@@H]1[N+]1(C)CCCCC1 [Pancuronium bromide] | -0.551 | -0.744 | 0.0171 | -0.166 | -0.527 | -0.532
N[C@@H]1C[C@H]1c1ccccc1 [Tranylcypromine hydrochloride] | -0.505 | -0.919 | -0.309 | -0.693 | -0.48 | -0.53
NCCc1c[nH]c2ccc(O)cc12 [Serotonin hydrochloride] | -0.716 | -1.58 | -1.04 | -1.21 | -0.627 | -0.624
COc1ccc(CN2CCNCC2)c(OC)c1OC [Trimetazidine dihydrochloride] | -0.479 | 0.3 | -0.53 | -0.184 | -0.484 | -0.365
C[C@]12CCC(=O)C(O)=C1CC[C@@H]1[C@@H]2CC[C@]2(C)C(=O)CC[C@@H]12 [Formestane] | 1.1 | 1.9 | 2.53 | 2.23 | 2.1 | 1.15

SMILES | LBPA endosome anti-LBPA integrated intensity (z-score) (A431 [1]) | LBPA endosome anti-LBPA integrated intensity (z-score) (HeLa MZ [2]) | whole-cell filipin (z-score) (A431 [3]) | whole-cell filipin (z-score) (HeLa MZ [4]) | filipin (z-score) (A431 [5]) | filipin (z-score) (HeLa MZ [6])
CCCC(C)C1(CC)C(=O)NC(=O)NC1=O (centres undefined) [Pentobarbital] | -0.683 | -1.58 | -0.881 | -0.632 | -0.553 | -0.624
CC(C)[N+](C)(CCC(C(N)=O)(c1ccccc1)c1ccccc1)C(C)C [Isopropamide iodide] | -0.212 | 0.0469 | 0.00888 | -0.577 | -0.389 | -0.451
O=C(CCCN1CCC2(CC1)C(=O)NCN2c1ccccc1)c1ccc(F)cc1 [Spiperone] | 1.39 | 1.71 | 1.66 | 1.7 | 1.87 | 2.13
C=CCN1CC[C@]23c4c5ccc(O)c4O[C@H]2C(=O)CC[C@@]3(O)[C@H]1C5 [Naloxone hydrochloride] | -0.497 | -0.128 | -0.72 | -1.07 | -0.454 | -0.503
CC(CCc1ccccc1)NC(C)C(O)c1ccc(O)cc1 (centres undefined) [Nylidrin] | 0.233 | 1.33 | 0.218 | -0.109 | -0.121 | 0.184
CN1CCC2(C)c3cc(O)ccc3N(C)C12 (single isomer, unassigned; (-)) [(-)-Eseroline fumarate salt] | -0.298 | 0.682 | 0.444 | -0.261 | -0.415 | -0.33
CC(C)(C)NCC(O)c1ccccc1Cl (centres undefined) [Tulobuterol] | -0.101 | 1.38 | 0.203 | 0.36 | -0.334 | -0.0322
C[C@]12CC[C@H](O)C[C@@H]1CC[C@@H]1[C@@H]2CC[C@]2(C)C(=O)CC[C@@H]12 [Epiandrosterone] | 1.56 | 0.767 | 2.3 | 2.67 | 2.15 | 1.85
CC[C@@H](CO)NC(=O)[C@@H]1C=C2c3cccc4[nH]cc(c34)C[C@H]2N(C)C1 [Methylergometrine maleate] | -0.539 | -1.25 | -0.649 | -0.308 | -0.495 | -0.637
O=C([O-])c1ccccc1-c1c2cc(Br)c(=O)cc-2oc2[c]([Hg+])c([O-])c(Br)cc12.[Na+].[Na+].[OH-] [Merbromin] | -0.53 | -1.95 | -0.246 | -0.654 | -0.525 | -0.65
NC(=O)CN1CCCC1=O [Piracetam] | -0.558 | -0.0728 | -0.653 | -0.301 | -0.56 | -0.514
CC(=O)NC1CCSC1=O (racemic) [N-Acetyl-DL-homocysteine Thiolactone] | -0.475 | -0.898 | -0.462 | -0.0159 | -0.405 | -0.461
CCNCC(O)c1cccc(O)c1 (centres undefined) [Etilefrine hydrochloride] | -0.181 | -0.0522 | 0.485 | -0.0907 | -0.374 | -0.466
CC[N+]1(C)CCCC(OC(=O)C(O)(c2ccccc2)c2ccccc2)C1 (centres undefined) [Pipenzolate bromide] | -0.28 | 0.585 | -0.135 | 0.198 | -0.297 | -0.211
O=c1[nH]oc2c1CCNC2 [THIP Hydrochloride] | -0.526 | -1.24 | -0.151 | -1.07 | -0.413 | -0.582
NCC(O)c1ccc(O)cc1 (racemic) [(+,-)-Octopamine hydrochloride] | -0.262 | 0.0629 | -0.464 | -0.485 | -0.407 | -0.291
CN(C)C(=O)Oc1cc(OC(=O)N(C)C)cc(C(O)CNC(C)(C)C)c1 (centres undefined) [Bambuterol hydrochloride] | -0.585 | -0.352 | -0.328 | -0.434 | -0.64 | -0.586
CCN(CC)C(C)C(=O)c1ccccc1 (centres undefined) [Amfepramone hydrochloride] | -0.552 | 0.252 | -0.82 | -0.758 | -0.654 | -0.615
CCC1=C[C@H]2CN3CCc4c([nH]c5ccccc45)[C@](C(=O)OC)(C2)[C@H]13 [Catharanthine] | 0.776 | 1.57 | 1.16 | 0.581 | 0.958 | 0.861
C#CCN(C)[C@H](C)Cc1ccccc1 [Selegiline hydrochloride] | -0.688 | -1.62 | -0.708 | -0.332 | -0.535 | -0.657
C[N+]12CCC(CC1)C(OC(=O)C(O)(c1ccccc1)c1ccccc1)C2 (centres undefined) [Clidinium bromide] | -0.478 | -0.195 | -0.441 | -0.644 | -0.455 | -0.364
C[C@]12C[C@H]3S[C@H]3C[C@@H]1CC[C@@H]1[C@@H]2CC[C@]2(C)[C@@H](O)CC[C@@H]12 [Epitiostanol] | -0.387 | 0.565 | 0.372 | 0.761 | -0.364 | -0.401
